Screening data deposited in PubChem by The Scripps Research Institute Molecular Screening Center.
CHRM4 PAM = positive allosteric modulators of human muscarinic M4 receptor; 360,000 tested, 0.4% active; activation, % at 3 µM; P08173; CHO-K1 hM4/Gqi5, Fluo-8 calcium fluorescence, ACh EC20; 0% = ACh EC20, 100% = maximal ACh;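 active = activation above its plate's cutoff, the mean activation of sample wells plus 3 SD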
Target sequence (P08173 whole entry, looked up): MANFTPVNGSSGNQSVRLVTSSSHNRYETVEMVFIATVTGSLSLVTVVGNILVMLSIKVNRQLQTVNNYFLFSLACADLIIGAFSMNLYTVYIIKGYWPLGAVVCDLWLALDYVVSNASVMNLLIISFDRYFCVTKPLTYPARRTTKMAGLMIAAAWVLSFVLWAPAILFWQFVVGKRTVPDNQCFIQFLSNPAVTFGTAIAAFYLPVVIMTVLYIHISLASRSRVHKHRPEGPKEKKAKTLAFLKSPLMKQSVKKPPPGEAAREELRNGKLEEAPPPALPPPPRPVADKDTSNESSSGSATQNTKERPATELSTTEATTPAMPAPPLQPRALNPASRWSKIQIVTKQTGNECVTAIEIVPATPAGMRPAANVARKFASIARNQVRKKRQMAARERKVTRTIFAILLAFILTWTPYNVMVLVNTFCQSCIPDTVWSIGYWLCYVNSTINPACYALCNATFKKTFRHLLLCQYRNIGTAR
M1 ag parental = nonselective activator or artifact in parental CHO-K1 cells. AID 602248. Fluo-8 calcium fluorescence; scaled to maximal ATP response, vehicle zero. 360,000 tested, 0.48% active. activation, % at 3 µM; in the data active = activation above about 15%;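 also: untransfected CHO-K1 host cells lacking M1 receptor as counterscreen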
CHRM4 antagonist = CHRM4 antagonism in calcium assay | CHO-hM4 cells, ACh EC80, Fluo-8 calcium fluorescence | inhibition, % at 3 µM | 360,000 tested, 0.73% active;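 active = inhibition above its plate's cutoff, the mean inhibition of sample wells plus 3 SD, cut at about 27% in these data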;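 also: 0% = acetylcholine EC80 with DMSO and 100% = DMSO without agonist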
M1 PAM parental = nonselective activator or artifact in parental CHO-K1 calcium assay. ATP EC20, Fluo-8 calcium fluorescence; 0% at ATP EC20, 100% at ATP max. activation, % at 3 µM. 360,000 tested, 0.02% active. AID 602247;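 active = activation above the run cutoff, the mean activation of all test compounds plus 3 SD, cut at about 40% in these data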;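 also: peak over basal fluorescence ratio in a 140 s read after ATP addition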
M4 ag = CHRM4 agonism in calcium assay | P08173 | CHO-K1 hM4/Gqi5, Fluo-8 calcium fluorescence; vehicle 0%, full acetylcholine response 100% | activation, % at 3 µM | 360,000 tested, 0.14% active | AID 624127;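 active = activation above the run mean over all test wells plus 3 SD, cut at about 32% in these data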;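 also: peak over basal fluorescence ratio per well then scaled between controls; 0% = DMSO wells and 100% = acetylcholine at EC100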
CHO-K1 Ca antag = nonselective inhibitor or artifact in parental CHO-K1 cells. ATP-induced calcium, Fluo-8 fluorescence. inhibition, % at 3 µM. 360,000 tested, 0.6% active;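 active = inhibition above a per-plate cutoff, the plate's mean sample inhibition plus 3 SD, cut at about 24% in these data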;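 also: 0% = DMSO plus EC80 ATP and 100% = DMSO alone without ATP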
Active calls of the source: *. The list is not random: actives were taken first. Their share in the collection is about 2%.

For CCCCN(C(=O)C1CCCC1)c1c(N)n(CC(C)C)c(=O)[nH]c1=O the results were CHRM4 PAM 27*, M1 ag parental 0, CHRM4 antagonist -20, M1 PAM parental 7, M4 ag 1 and CHO-K1 Ca antag -15.
`CN1CCN(C(=O)C2=C[C@@H](c3coc4ccccc4c3=O)C[C@@H](OCCCCO)O2)CC1` gave CHRM4 PAM 24*, M1 ag parental 0, CHRM4 antagonist 3, M1 PAM parental -7, M4 ag 2 and CHO-K1 Ca antag -17.
`Cn1cc(S(=O)(=O)N2CCc3ccccc32)cc1C(=O)NC(C)(C)C` gave CHRM4 PAM -12, M1 ag parental 6, CHRM4 antagonist 37*, M1 PAM parental -13, M4 ag 24 and CHO-K1 Ca antag 26*.
`CC(C)(C)c1ccc(C(=O)NC(CC(=O)O)c2ccc(OC3CCCC3)cc2)cc1` (centres undefined) gave CHRM4 PAM 5, M1 ag parental 1, CHRM4 antagonist -6, M1 PAM parental 9, M4 ag 1 and CHO-K1 Ca antag -23.
Screening COc1ccc(C2=NO[C@@](CC(=O)O)(C(=O)Nc3ccc4c(c3)OCCO4)C2)cc1 returned CHRM4 PAM -1, M1 ag parental 2, CHRM4 antagonist 9, M1 PAM parental 13, M4 ag 0 and CHO-K1 Ca antag -17.
For O=C1c2ccc(Oc3ccc([N+](=O)[O-])cc3)cc2C(=O)N1CCO the results were CHRM4 PAM 1, M1 ag parental 17*, CHRM4 antagonist 0, M1 PAM parental 14, M4 ag 4 and CHO-K1 Ca antag -8.
`Cc1cccc(CNC(=O)C2CCC(=O)N(Cc3ccccc3F)C2)n1` (centres undefined) gave CHRM4 PAM 21*, M1 ag parental 0, CHRM4 antagonist -7, M1 PAM parental 9, M4 ag 1 and CHO-K1 Ca antag 3.
O=C(C1=C[C@@H](c2coc3ccccc3c2=O)C[C@@H](OCCCCO)O1)N1CCN(Cc2ccccc2)CC1 was read as CHRM4 PAM -1, M1 ag parental 1, CHRM4 antagonist -5, M1 PAM parental 10, M4 ag 9 and CHO-K1 Ca antag -14.
For COc1ccccc1CNC(=O)Nc1nc(C(N)Cc2ccc(Cl)cc2)cs1 (centres undefined) the results were CHRM4 PAM -4, M1 ag parental 3, CHRM4 antagonist 27*, M1 PAM parental 3, M4 ag 15 and CHO-K1 Ca antag 12.
For O=C(NCCNC(=O)c1ccccc1)c1ccccc1 the results were CHRM4 PAM 12, M1 ag parental 0, CHRM4 antagonist -7, M1 PAM parental -6, M4 ag 1 and CHO-K1 Ca antag -10.
CC1(C(=O)NS(=O)(=O)c2ccccc2Cl)CCN1C(=O)C1(c2ccc(Cl)cc2)CC1 (centres undefined) was read as CHRM4 PAM 9, M1 ag parental 0, CHRM4 antagonist -4, M1 PAM parental 12, M4 ag 0 and CHO-K1 Ca antag -7.
Screening CCc1ccc(-c2nc(CN3CCC(C(=O)N4CCN(c5ccccc5)CC4)CC3)c(C)o2)cc1 returned CHRM4 PAM -27, M1 ag parental 9, CHRM4 antagonist 10, M1 PAM parental 13, M4 ag 41* and CHO-K1 Ca antag 1.
`Cc1c(NC(=O)c2ccc(S(=O)(=O)N3CC(C)OC(C)C3)cc2)c(=O)n(-c2ccccc2)n1C` (centres undefined) gave CHRM4 PAM -1, M1 ag parental 12, CHRM4 antagonist -1, M1 PAM parental -8, M4 ag 0 and CHO-K1 Ca antag 32*.
Screening COc1ccc(CCNC(=O)c2ccccc2OCc2c(C)noc2C)cc1 returned CHRM4 PAM 12, M1 ag parental 1, CHRM4 antagonist 2, M1 PAM parental 6, M4 ag 3 and CHO-K1 Ca antag -13.
Screening CN(C)C=Nc1nonc1-c1ccccc1 returned CHRM4 PAM 14, M1 ag parental 1, CHRM4 antagonist 2, M1 PAM parental 2, M4 ag 2 and CHO-K1 Ca antag -10.
`NC(=O)c1ccsc1NC(=O)COC(=O)Cc1ccccc1Cl` gave CHRM4 PAM -9, M1 ag parental 19*, CHRM4 antagonist 22, M1 PAM parental -3, M4 ag 25 and CHO-K1 Ca antag 11.
Screening Cc1cc2cc(CNC(=O)c3ccc(S(=O)(=O)N4CCOCC4)cc3)ccc2n1C returned CHRM4 PAM -16, M1 ag parental 2, CHRM4 antagonist 39*, M1 PAM parental 20, M4 ag 2 and CHO-K1 Ca antag -7.
Cc1csc2ncc(C(=O)NC(C)c3ccccc3)c(=O)n12 (centres undefined) was read as CHRM4 PAM -3, M1 ag parental 16*, CHRM4 antagonist -1, M1 PAM parental 4, M4 ag 7 and CHO-K1 Ca antag 14.
CC(=O)Nc1cccc2ccc(O)cc12 was read as CHRM4 PAM 16*, M1 ag parental 0, CHRM4 antagonist -11, M1 PAM parental 18, M4 ag 0 and CHO-K1 Ca antag -13.
Screening O=C(N/N=C/c1ccc(-c2ccc(Cl)c(C(=O)O)c2)o1)c1cc2c(ccc3ccccc32)o1 returned CHRM4 PAM 9, M1 ag parental 0, CHRM4 antagonist 27*, M1 PAM parental -13, M4 ag 1 and CHO-K1 Ca antag 11.
For CCC1CCCCN1C(=O)CCCOc1ccccc1 (centres undefined) the results were CHRM4 PAM 5, M1 ag parental 0, CHRM4 antagonist -1, M1 PAM parental -4, M4 ag 1 and CHO-K1 Ca antag 5.
NS(=O)(=O)c1ccc(NC(=S)Nc2ccc(C(=O)N3CCCCC3)cc2)cc1 was read as CHRM4 PAM 0, M1 ag parental 16*, CHRM4 antagonist -1, M1 PAM parental 17, M4 ag 1 and CHO-K1 Ca antag 10.
COc1ccc(CNC(=S)Nc2ccccc2)cc1 was read as CHRM4 PAM -1, M1 ag parental 1, CHRM4 antagonist -3, M1 PAM parental 10, M4 ag 2 and CHO-K1 Ca antag 2.
Cc1cccc(NC(=O)C2(c3ccc([N+](=O)[O-])cc3)CCCC2)c1 was read as CHRM4 PAM -6, M1 ag parental 19*, CHRM4 antagonist -5, M1 PAM parental 8, M4 ag 5 and CHO-K1 Ca antag 3.
For COc1ccc(C(=O)C2CCCN(C(=O)CCc3scnc3C)C2)c(C)c1 (centres undefined) the results were CHRM4 PAM -6, M1 ag parental 18*, CHRM4 antagonist -1, M1 PAM parental 12, M4 ag 5 and CHO-K1 Ca antag 3.
For CC1CCCN(C(=O)C2CCN(c3ncnc4c3nc3n4CCCCC3)CC2)C1 (centres undefined) the results were CHRM4 PAM -3, M1 ag parental 1, CHRM4 antagonist 7, M1 PAM parental -10, M4 ag 2 and CHO-K1 Ca antag 5.
